Laboratory results published in PubChem BioAssay (EPA / NIEHS).
Where “and” joins values, the source holds several entries; their conditions need not be identical. Identical values can stand only once. Results filed as inconclusive are left out. The source holds several records for some structures; these can differ, active in one and inactive in another. Calls of active or inactive are those of the source. Rule for the calls, unless noted: active = hit-call score of the fitted dose curve at least 0.9, where 1 is the maximum; inconclusive = response in the unintended direction; inactive = score below 0.9.

Assays:
[1] = ATG_TCF_b_cat_CIS: Attagene CIS-FACTORIAL HepG2 Assay for human T-Cell-Factor with beta-catenin (TCF/b-cat) (AID 2282965; active = hit-call score of the fitted dose curve at least 0.9, where 1 is the maximum; inactive = score below 0.9); conditions: HepG2 TCF/beta-catenin cis-reporter transcription, actives raise or lower the signal
In short: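 HepG2, transient MRTU transfection, cis-element-driven reporters (endogenous TFs). 24 h compound exposure. Readout: reporter mRNA by RT-PCR + 6-FAM primer extension, HpaI digest, capillary electrophoresis. Gain/loss fit vs DMSO baseline.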

[2] = ATG_TAL_CIS: Attagene CIS-FACTORIAL HepG2 Assay for human TAL Basal Promoter (AID 2282966; active = hit-call score of the fitted dose curve at least 0.9, where 1 is the maximum; inactive = score below 0.9;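 note: background control endpoint measuring basal TAL promoter reporter mRNA not a specific factor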); conditions: HepG2 Attagene cis-factorial TAL promoter reporter; actives raise or lower the signal
In short: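 RT-PCR plus capillary electrophoresis quantifies reporter mRNA induction in transiently transfected HepG2 cells after 24 h chemical treatment. DMSO serves as negative control and baseline for bidirectional fitting.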

[3] = ATG_TGFb_CIS: Attagene CIS-FACTORIAL HepG2 Assay for human Transforming Growth Factor (TGF) (AID 2282967; active = hit-call score of the fitted dose curve at least 0.9, where 1 is the maximum; inactive = score below 0.9); conditions: HepG2 Attagene CIS TGFb reporter, mRNA transcription; actives raise or lower the signal
In short: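 HepG2 cells transiently transfected with cis-promoter-driven multiplexed reporter units; 24 h compound exposure. Reporter mRNA measured by RT-PCR, 6-FAM labeling, HpaI digestion and capillary electrophoresis; bidirectional fit versus DMSO baseline.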

[4] = ATG_VDRE_CIS: Attagene CIS-FACTORIAL HepG2 Assay for human Vitamin D Receptor Element (VDRE) (AID 2282968; active = hit-call score of the fitted dose curve at least 0.9, where 1 is the maximum; inactive = score below 0.9); conditions: HepG2 VDRE cis-reporter transcription, actives raise or lower the signal
In short: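 Cell-based multiplexed reporter format in human liver HepG2 cells, 24 h post-dose. Fluorescence from capillary electrophoresis of reporter cDNA gives the signal, with DMSO as negative control and baseline.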

[5] = biological target: Nuclear receptor subfamily 1 group I member 3 (Homo sapiens) (UniProt Q14994); experiment: ATG_CAR_TRANS: Attagene TRANS-FACTORIAL HepG2 Assay for human Constitutive Androstane Receptor (CAR) (AID 2282969); conditions: HepG2 Attagene TRANS-FACTORIAL CAR reporter;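 note: activators raise reporter mRNA above DMSO so AC50 marks induction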
Sequence of Nuclear receptor subfamily 1 group I member 3 (Homo sapiens) (Q14994 whole entry, looked up, the tested form may be a part): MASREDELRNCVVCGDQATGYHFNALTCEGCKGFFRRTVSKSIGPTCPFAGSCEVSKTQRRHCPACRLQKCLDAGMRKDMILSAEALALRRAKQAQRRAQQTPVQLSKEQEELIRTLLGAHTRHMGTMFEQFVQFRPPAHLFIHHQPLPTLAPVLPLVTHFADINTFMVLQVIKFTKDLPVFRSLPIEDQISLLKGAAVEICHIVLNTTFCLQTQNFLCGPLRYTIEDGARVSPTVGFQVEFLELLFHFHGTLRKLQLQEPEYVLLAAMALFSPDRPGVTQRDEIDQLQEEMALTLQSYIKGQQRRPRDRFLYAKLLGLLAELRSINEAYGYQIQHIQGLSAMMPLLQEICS
In short: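 HepG2 cells transiently transfected with GAL4-UAS reporter units; TRANS format reads activity of exogenous chimeric NR-Gal4 protein. After 24 h dosing, reporter mRNA quantified by RT-PCR, 6-FAM labelling and capillary electrophoresis; gain of signal fitted against DMSO.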

[6] = biological target: Estrogen receptor (Homo sapiens) (UniProt P03372); experiment: ATG_ERa_TRANS: Attagene TRANS-FACTORIAL HepG2 Assay for human Estrogen Receptor alpha (ERa) (AID 2282970); conditions: HepG2 Attagene TRANS ERa GAL4 reporter, mRNA
In short: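 Cells: HepG2, transiently transfected. Construct: GAL4-UAS reporter units regulated by exogenous NR-Gal4 chimeras. Time: 24 h. Detection: reporter mRNA by RT-PCR, capillary electrophoresis, fluorescence. Baseline: DMSO, upward fitting.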

[7] = biological target: Steroid hormone receptor ERR1 (Homo sapiens) (UniProt P11474); experiment: ATG_ERRa_TRANS: Attagene TRANS-FACTORIAL HepG2 Assay for human Estrogen-Related Receptor alpha (ERRa) (AID 2282971); conditions: HepG2 Attagene TRANS reporter, ERRa transactivation
Sequence of Steroid hormone receptor ERR1 (Homo sapiens) (P11474 whole entry, looked up, the tested form may be a part): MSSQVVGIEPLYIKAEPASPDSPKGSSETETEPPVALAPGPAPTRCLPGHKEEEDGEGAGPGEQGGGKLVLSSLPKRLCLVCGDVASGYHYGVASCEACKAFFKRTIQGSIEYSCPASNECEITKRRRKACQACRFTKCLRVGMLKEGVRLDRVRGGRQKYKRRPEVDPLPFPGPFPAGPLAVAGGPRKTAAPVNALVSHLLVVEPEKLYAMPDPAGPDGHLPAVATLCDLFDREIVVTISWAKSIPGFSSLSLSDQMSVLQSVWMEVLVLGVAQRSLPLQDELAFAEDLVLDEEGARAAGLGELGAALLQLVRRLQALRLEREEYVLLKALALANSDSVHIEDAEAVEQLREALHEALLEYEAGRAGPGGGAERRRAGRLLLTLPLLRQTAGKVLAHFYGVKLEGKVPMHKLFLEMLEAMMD
In short: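 Reporter transcripts from ERRa-Gal4 chimera activity measured in transiently transfected human HepG2 cells 24 hours after dosing, using RT-PCR with 6-FAM primer extension, HpaI digestion and capillary electrophoresis; DMSO is baseline.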

[8] = biological target: X-box-binding protein 1 (Homo sapiens) (UniProt P17861); experiment: ATG_Xbp1_CIS: Attagene CIS-FACTORIAL HepG2 Assay for human X-box Binding Protein 1 (XBP1) (AID 2282972; active = hit-call score of the fitted dose curve at least 0.9, where 1 is the maximum; inactive = score below 0.9); conditions: HepG2 XBP1 cis-element reporter, Attagene multiplex; actives raise or lower the signal
Sequence of X-box-binding protein 1 (Homo sapiens) (P17861 whole entry, looked up, the tested form may be a part): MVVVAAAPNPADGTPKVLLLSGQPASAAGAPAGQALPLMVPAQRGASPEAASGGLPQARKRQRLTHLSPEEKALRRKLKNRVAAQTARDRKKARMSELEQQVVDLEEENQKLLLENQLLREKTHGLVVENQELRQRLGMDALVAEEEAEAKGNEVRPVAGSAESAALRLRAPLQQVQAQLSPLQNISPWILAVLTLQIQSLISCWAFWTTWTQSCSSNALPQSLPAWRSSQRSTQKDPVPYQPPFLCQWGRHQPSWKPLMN
In short: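 Fluorescence-labelled cDNA fragments from reporter transcripts, separated by capillary electrophoresis, give the signal. Source: HepG2 cells transfected with promoter-driven reporter units, harvested 24 h post-dose. DMSO served as reference for bidirectional curve fitting.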

[9] = ATG_M_19_TRANS: Attagene TRANS-FACTORIAL HepG2 Assay for M19 Transcription Factor (Internal Marker) (AID 2282974); conditions: HepG2 Attagene TRANS-FACTORIAL M19 internal marker reporter
In short: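 After transfection of HepG2 with GAL4-UAS-driven reporter constructs, cells are dosed for 24 h. Total RNA is reverse-transcribed, reporter sequences PCR-amplified and labelled, then HpaI-digested and sized by capillary electrophoresis.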

[10] = ATG_GAL4_TRANS: Attagene TRANS-FACTORIAL HepG2 Assay for GAL4 (Internal Marker) (AID 2282976); conditions: HepG2 Attagene TRANS GAL4 internal marker reporter
In short: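 In transfected human HepG2 liver cells dosed 24 h, GAL4 reporter mRNA serves as a baseline marker. Detection by RT-PCR with fluorescent capillary electrophoresis, activity fitted upward relative to DMSO.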

[11] = biological target: Glucocorticoid receptor (Homo sapiens) (UniProt P04150); experiment: ATG_GR_TRANS: Attagene TRANS-FACTORIAL HepG2 Assay for human Glucocorticoid Receptor (GR) (AID 2282978); conditions: HepG2 Attagene TRANS GR reporter, mRNA transcription;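 note: activators score as hits since higher reporter transcript over DMSO is fitted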
Sequence of Glucocorticoid receptor (Homo sapiens) (P04150 whole entry, looked up): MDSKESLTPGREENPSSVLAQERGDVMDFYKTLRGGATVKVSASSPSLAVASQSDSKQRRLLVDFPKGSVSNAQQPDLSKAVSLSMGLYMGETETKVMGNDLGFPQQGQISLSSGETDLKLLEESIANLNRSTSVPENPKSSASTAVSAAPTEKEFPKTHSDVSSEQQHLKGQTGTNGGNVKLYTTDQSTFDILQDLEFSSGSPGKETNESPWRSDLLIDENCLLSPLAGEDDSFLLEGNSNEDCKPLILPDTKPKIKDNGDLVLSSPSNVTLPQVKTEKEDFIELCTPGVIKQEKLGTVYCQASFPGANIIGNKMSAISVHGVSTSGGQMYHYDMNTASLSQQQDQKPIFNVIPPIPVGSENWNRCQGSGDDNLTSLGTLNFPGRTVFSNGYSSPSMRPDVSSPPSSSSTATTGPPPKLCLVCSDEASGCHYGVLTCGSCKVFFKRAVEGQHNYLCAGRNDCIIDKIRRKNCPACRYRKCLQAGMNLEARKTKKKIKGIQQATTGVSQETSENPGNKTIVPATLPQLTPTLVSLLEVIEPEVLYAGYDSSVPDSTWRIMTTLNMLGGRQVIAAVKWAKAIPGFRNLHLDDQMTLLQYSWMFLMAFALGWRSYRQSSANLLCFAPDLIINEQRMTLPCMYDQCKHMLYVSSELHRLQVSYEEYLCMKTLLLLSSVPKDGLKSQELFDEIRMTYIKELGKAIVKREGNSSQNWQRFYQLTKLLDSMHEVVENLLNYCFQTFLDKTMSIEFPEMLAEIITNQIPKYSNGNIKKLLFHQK
In short: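 Multiplexed TRANS reporter system, HepG2; 24 h exposure; RNA → oligo(dT) RT → reporter-specific PCR → 6-FAM primer extension → HpaI cut → CE fluorescence. Gain-of-signal vs DMSO.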

[12] = biological target: Bile acid receptor (Homo sapiens) (UniProt Q96RI1); experiment: ATG_FXR_TRANS: Attagene TRANS-FACTORIAL HepG2 Assay for Farnesoid X Receptor (FXR) (AID 2282979); conditions: HepG2 Attagene TRANS FXR-GAL4 reporter transcription;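 note: hits raise reporter mRNA above DMSO so AC50 marks FXR activation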
Sequence of Bile acid receptor (Homo sapiens) (Q96RI1 whole entry, looked up, the tested form may be a part): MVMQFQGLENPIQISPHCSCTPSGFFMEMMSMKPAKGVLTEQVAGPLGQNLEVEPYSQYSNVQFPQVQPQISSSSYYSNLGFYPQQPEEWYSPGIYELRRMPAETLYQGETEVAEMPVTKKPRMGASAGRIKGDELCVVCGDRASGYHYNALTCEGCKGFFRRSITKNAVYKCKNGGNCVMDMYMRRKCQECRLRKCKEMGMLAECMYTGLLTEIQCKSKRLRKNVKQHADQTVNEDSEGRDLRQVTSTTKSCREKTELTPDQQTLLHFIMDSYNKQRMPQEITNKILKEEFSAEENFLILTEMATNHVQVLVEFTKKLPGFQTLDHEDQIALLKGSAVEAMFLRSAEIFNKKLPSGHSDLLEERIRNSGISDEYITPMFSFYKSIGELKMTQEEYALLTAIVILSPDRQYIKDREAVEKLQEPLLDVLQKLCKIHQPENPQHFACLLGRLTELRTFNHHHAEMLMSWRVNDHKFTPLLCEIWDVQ
In short: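 Reporter transcripts from transfected HepG2 cells were measured 24 h after dosing, using RT-PCR with capillary electrophoresis of 6-FAM-labelled fragments. The read-out reflects activity of exogenous FXR-Gal4 chimera on GAL4-UAS units, with induction relative to DMSO.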

[13] = biological target: Oxysterols receptor LXR-alpha (Homo sapiens) (UniProt Q13133); experiment: ATG_LXRa_TRANS: Attagene TRANS-FACTORIAL HepG2 Assay for human Liver X Receptor alpha (LXRa) (AID 2282980); conditions: HepG2 Attagene TRANS reporter, LXRa transactivation
Sequence of Oxysterols receptor LXR-alpha (Homo sapiens) (Q13133 whole entry, looked up, the tested form may be a part): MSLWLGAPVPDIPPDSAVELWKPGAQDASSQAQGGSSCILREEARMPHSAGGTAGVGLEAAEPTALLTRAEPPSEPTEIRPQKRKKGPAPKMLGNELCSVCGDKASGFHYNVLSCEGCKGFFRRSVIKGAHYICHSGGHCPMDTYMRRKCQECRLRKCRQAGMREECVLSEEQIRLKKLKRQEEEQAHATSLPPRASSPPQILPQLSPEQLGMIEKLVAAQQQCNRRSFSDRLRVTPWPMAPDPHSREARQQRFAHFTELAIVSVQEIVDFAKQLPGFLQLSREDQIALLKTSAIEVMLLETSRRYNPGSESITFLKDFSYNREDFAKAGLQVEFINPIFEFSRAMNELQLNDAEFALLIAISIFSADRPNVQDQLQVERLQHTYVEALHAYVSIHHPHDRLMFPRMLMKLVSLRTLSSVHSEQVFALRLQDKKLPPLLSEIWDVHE
In short: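 Chemical-induced reporter mRNA measured by RT-PCR with fluorescent labelling and capillary electrophoresis after 24 h dosing of transiently transfected HepG2 cells expressing exogenous NR-Gal4 chimeras; increases scored against DMSO baseline.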

[14] = biological target: Oxysterols receptor LXR-beta (Homo sapiens) (UniProt P55055); experiment: ATG_LXRb_TRANS: Attagene TRANS-FACTORIAL HepG2 Assay for human Liver X Receptor beta (LXRb) (AID 2282981); conditions: HepG2 Attagene TRANS GAL4-LXRb reporter, mRNA
In short: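 Gain-of-signal mRNA reporter endpoint, DMSO as negative control. Transiently transfected HepG2 cells carrying the NR-Gal4 chimera and GAL4-UAS reporter units were treated 24 h; transcripts quantified by RT-PCR and capillary electrophoresis fluorescence.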

[15] = biological target: Hepatocyte nuclear factor 4-alpha (Homo sapiens) (UniProt P41235); experiment: ATG_HNF4a_TRANS: Attagene TRANS-FACTORIAL HepG2 Assay for human Hepatocyte Nuclear Factor 4 alpha (HNF4a) (AID 2282982); conditions: HepG2 HNF4a transactivation reporter, mRNA readout
Sequence of Hepatocyte nuclear factor 4-alpha (Homo sapiens) (P41235 whole entry, looked up, the tested form may be a part): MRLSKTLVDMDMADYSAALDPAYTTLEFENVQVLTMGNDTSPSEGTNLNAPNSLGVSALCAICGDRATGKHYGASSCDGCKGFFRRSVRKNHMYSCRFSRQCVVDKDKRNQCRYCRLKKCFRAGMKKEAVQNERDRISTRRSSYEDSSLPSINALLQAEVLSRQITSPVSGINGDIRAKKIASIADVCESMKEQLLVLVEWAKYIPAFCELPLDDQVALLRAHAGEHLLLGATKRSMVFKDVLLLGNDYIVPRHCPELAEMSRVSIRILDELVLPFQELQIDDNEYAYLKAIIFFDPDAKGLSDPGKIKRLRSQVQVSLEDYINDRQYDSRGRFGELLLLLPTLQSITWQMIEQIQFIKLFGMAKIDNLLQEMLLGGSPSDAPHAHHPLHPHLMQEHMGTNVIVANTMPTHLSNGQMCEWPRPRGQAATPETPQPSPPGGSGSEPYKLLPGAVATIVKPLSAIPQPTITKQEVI
In short: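 Gain-of-signal mRNA induction, relative to DMSO vehicle, was read after 24 h compound treatment of HepG2 cells bearing transfected GAL4-UAS reporters. Detection used RT-PCR, 6-FAM primer extension and capillary electrophoresis.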

[16] = ATG_M_06_TRANS: Attagene TRANS-FACTORIAL HepG2 Assay for M06 Transcription Factor (Internal Marker) (AID 2282983); conditions: HepG2 Attagene TRANS M06 internal marker reporter;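 for AC50: potency for rise in reporter mRNA above DMSO baseline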
In short: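 Cells: HepG2, transient multi-reporter transfection. Exposure: 24 h. Detection: RT-PCR, 6-FAM labelling, HpaI digestion (2 h, 37 °C), capillary electrophoresis. Baseline: DMSO.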

[17] = ATG_M_32_TRANS: Attagene TRANS-FACTORIAL HepG2 Assay for M32 Transcription Factor (Internal Marker) (AID 2282984); conditions: HepG2 Attagene TRANS M32 internal marker reporter;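 note: transcript level of a background control reporter unit measured by RT-PCR and capillary electrophoresis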
In short: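 Capillary electrophoresis of 6-FAM-labelled reporter fragments gives the signal; data fitted for gain over DMSO negative control. Source: HepG2 cells bearing transient multiple reporter transcription units, 24 h exposure.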

[18] = biological target: Nuclear receptor subfamily 4 group A member 2 (Homo sapiens) (UniProt P43354); experiment: ATG_NURR1_TRANS: Attagene TRANS-FACTORIAL HepG2 Assay for human Nuclear Receptor Related Protein 1 (NURR1) (AID 2282985); conditions: HepG2 Attagene TRANS reporter, mRNA readout
Sequence of Nuclear receptor subfamily 4 group A member 2 (Homo sapiens) (P43354 whole entry, looked up): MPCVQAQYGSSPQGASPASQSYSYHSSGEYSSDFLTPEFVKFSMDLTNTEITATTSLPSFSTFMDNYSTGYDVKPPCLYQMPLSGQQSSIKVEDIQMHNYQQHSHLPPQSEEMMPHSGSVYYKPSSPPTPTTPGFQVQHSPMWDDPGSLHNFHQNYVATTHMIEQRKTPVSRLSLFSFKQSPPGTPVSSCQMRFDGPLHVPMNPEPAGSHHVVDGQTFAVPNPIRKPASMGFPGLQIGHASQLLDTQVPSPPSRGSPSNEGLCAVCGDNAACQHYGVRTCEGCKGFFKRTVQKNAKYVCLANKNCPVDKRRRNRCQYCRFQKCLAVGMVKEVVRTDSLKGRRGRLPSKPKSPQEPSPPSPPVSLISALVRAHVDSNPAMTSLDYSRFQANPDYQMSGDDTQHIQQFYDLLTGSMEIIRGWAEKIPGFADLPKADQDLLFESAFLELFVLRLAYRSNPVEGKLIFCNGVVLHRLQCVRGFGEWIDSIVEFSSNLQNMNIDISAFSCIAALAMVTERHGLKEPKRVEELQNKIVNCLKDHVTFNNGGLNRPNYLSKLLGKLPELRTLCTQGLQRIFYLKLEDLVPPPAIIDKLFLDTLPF
In short: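 HepG2 / transient MRTU transfection / 24 h compound exposure / RT-PCR + CE fluorescence of reporter mRNA / gain-of-signal vs DMSO.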

[19] = biological target: Transcriptional activator Myb (Homo sapiens) (UniProt P10242); experiment: ATG_Myb_CIS: Attagene CIS-FACTORIAL HepG2 Assay for human Myeloblastosis (Myb) Proto-Oncogene Transcription Factor (AID 2282986; active = hit-call score of the fitted dose curve at least 0.9, where 1 is the maximum; inactive = score below 0.9); conditions: HepG2 Attagene CIS-FACTORIAL Myb reporter transcription; actives raise or lower the signal
Sequence of Transcriptional activator Myb (Homo sapiens) (P10242 whole entry, looked up): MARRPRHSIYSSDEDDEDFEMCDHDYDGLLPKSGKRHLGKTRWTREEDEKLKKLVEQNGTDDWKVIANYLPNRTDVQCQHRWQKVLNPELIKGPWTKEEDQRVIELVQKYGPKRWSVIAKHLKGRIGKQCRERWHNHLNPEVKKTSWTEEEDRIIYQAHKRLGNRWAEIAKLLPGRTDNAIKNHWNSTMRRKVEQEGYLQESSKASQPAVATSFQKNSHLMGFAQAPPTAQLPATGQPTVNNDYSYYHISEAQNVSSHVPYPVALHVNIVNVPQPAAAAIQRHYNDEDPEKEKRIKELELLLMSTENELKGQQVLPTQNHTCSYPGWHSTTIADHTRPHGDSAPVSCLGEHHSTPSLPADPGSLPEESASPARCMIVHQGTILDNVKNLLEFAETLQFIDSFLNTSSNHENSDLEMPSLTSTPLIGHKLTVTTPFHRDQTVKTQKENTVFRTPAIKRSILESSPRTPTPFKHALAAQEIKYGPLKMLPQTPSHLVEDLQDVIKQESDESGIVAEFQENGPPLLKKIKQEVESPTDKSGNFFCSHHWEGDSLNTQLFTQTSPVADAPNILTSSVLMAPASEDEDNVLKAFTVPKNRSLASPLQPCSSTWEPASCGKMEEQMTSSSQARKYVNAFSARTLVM
In short: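 Endogenous transcription factor activity at a Myb-responsive cis element is reported in human liver HepG2 cells after 24 h chemical treatment. Reporter mRNA is detected by RT-PCR and capillary electrophoresis fluorescence, with DMSO as baseline.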

[20] = biological target: Estrogen-related receptor gamma (Homo sapiens) (UniProt P62508); experiment: ATG_ERRg_TRANS: Attagene TRANS-FACTORIAL HepG2 Assay for human Estrogen-Related Receptor gamma (ERRg) (AID 2282977); conditions: HepG2 Attagene TRANS reporter, ERRg transactivation;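 note: hits increase reporter signal over DMSO so potencies reflect activators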
Sequence of Estrogen-related receptor gamma (Homo sapiens) (P62508 whole entry, looked up, the tested form may be a part): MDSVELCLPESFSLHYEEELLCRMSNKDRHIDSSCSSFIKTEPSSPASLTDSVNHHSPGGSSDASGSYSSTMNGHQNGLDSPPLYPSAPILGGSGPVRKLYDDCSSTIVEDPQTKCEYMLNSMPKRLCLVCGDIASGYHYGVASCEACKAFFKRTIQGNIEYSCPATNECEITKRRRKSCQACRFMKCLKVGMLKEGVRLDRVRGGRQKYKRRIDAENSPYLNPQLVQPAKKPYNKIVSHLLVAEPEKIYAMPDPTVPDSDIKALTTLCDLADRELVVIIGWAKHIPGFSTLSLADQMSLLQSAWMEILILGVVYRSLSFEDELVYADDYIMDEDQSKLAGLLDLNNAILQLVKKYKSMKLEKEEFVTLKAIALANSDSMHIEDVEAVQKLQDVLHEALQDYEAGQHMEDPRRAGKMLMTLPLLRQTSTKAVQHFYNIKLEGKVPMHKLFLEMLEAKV
In short: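 HepG2 cells transiently transfected with multiplexed GAL4-UAS reporter units and chimeric NR-Gal4 constructs were exposed to test chemicals for 24 h. Reporter mRNA was measured by RT-PCR, 6-FAM primer extension, HpaI digestion and capillary electrophoresis; gain-of-signal versus DMSO.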

Measured: AC50

FC(F)(F)C(F)(F)C(F)(F)C(F)(F)C(F)(F)C(F)(F)C(F)(F)C(F)(F)F
inactive: [1] | [2] | [3] | [4] | [5] | [6] | [7] | [8] | [9] | [10] | [11] | [12] | [13] | [14] | [15] | [16] | [17] | [18] | [19]

O=C(O)C(F)(F)C(F)(F)C(F)(F)C(F)(F)F
inactive: [1] | [2] | [3] | [4] | [5] | [6] | [7] | [8] | [9] | [10] | [20] | [11] | [12] | [13] | [14] | [16] | [17]

C=C(C)C(=O)OCC(F)(F)C(F)(F)C(F)(F)C(F)(F)C(F)(F)C(F)(F)C(F)(F)F
inactive: [1] | [2] | [3] | [4] | [5] | [7] | [8] | [9] | [10] | [11] | [13] | [14] | [16] | [18] | [19]
active: [6] 10.5 µM

FC(F)(F)C(F)(F)C(F)(F)C(F)(F)C(F)(F)C(F)(F)C(F)(F)I
active: [6] 3.7 µM
inactive: [1] | [2] | [3] | [4] | [5] | [7] | [8] | [9] | [12] | [13] | [16] | [17] | [19]

CCN(Cc1cccc(S(=O)(=O)O)c1)c1ccc(C(=C2C=CC(=[N+](CC)Cc3cccc(S(=O)(=O)O)c3)C=C2)c2ccc(O)cc2S(=O)(=O)[O-])cc1
inactive: [1] | [2] | [3] | [4] | [5] | [6] | [7] | [8] | [9] | [20] | [12] | [13] | [14] | [17]

c1ccc(B(c2ccccc2)c2ccccc2)cc1
active: [4] 20.7 µM | [6] 5.7 µM | [8] 31.7 µM
inactive: [1] | [2] | [3] | [5] | [7] | [9] | [10] | [20] | [11] | [12] | [13] | [15] | [16] | [17] | [19]

OCCCC(F)(F)C(F)(F)C(F)(F)C(F)(F)C(F)(F)C(F)(F)C(F)(F)F
inactive: [1] | [2] | [3] | [4] | [7] | [20] | [11] | [12] | [13] | [14] | [17]
active: [1] 33.7 µM | [2] 88.7 µM | [4] 150 µM | [6] 13.7 µM and 13.2 µM | [8] 72.5 µM and 97.8 µM | [16] 79.1 µM | [18] 16.6 µM and 17.2 µM

FC(F)(F)C(F)(F)C(F)(F)C(F)(F)C(F)(F)CCI
active: [6] 41 µM
inactive: [1] | [2] | [3] | [4] | [5] | [7] | [8] | [9] | [11] | [12] | [13] | [14] | [17] | [18]
